Reference: the supplement of paper PMC8975748
Where a name gives a salt, the structure may show the parent alone.

system: Saccharomyces cerevisiae BY4741 SeMeCo community; assay: z-score of subpopulation abundance vs DMSO median, subpopulation auxotrophic for H; higher = larger share of this subpopulation than in DMSO controls; conditions: 10 µM; 24 h; SM minimal medium; subpopulation (auxotrophy): H
Method: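 Fluorescent four-plasmid SeMeCo (self-establishing metabolically cooperating S. cerevisiae BY4741 community; plasmids pH-mRuby2, pL-mWasabi, pU-eCFP, pM-TagRFP657) was grown 24 h in minimal SM medium with each Selleck FDA-approved drug at 10 µM in 384-well plates. Cells were fixed and imaged by high-content confocal microscopy. For each auxotrophic subpopulation (and the prototroph), a z-score gives the deviation from the DMSO vehicle-control population median.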

Row | SMILES | z-score of subpopulation abundance
1 | Cc1cc(C)nc(O)n1.O=C(Nc1ccc([N+](=O)[O-])cc1)Nc1ccc([N+](=O)[O-])cc1 [Nicarbazin] | -0.25
2 | CC1(C)S[C@@H]2[C@H](NC(=O)[C@H](C(=O)O)c3ccsc3)C(=O)N2[C@H]1C(=O)O [Ticarcillin sodium] | 0.6
3 | CCCCc1oc2ccccc2c1C(=O)c1cc(I)c(OCCN(CC)CC)c(I)c1 [Amiodarone HCl] | 1.97
4 | CO/N=C(\C(=O)N[C@@H]1C(=O)N2C(C(=O)O)=C(COC(C)=O)CS[C@H]12)c1csc(N)n1 [Cefotaxime sodium] | -0.66
5 | CC(=O)OCC(COC(C)=O)OC(C)=O [Triacetin] | 0.22
6 | CN(Cc1ccc(C(C)(C)C)cc1)Cc1cccc2ccccc12 [Butenafine HCl] | -0.76
7 | CCCCCCCCOc1ccccc1C(=O)Nc1ccc(C(=O)OCC[N+](C)(CC)CC)cc1 [Otilonium Bromide] | 4.58
8 | CC(=O)OC1CC2(C)C(CC(O)C3C4(C)CCC(O)C(C)C4CCC32C)C1=C(CCC=C(C)C)C(=O)O (stereo not given) [Fusidine] | 2.59
9 | CN(C)[C@@H](CCOc1cccc2ccccc12)c1ccccc1 [Dapoxetine HCl] | -0.41
10 | CC(=O)NS(=O)(=O)c1ccc(N)cc1 [Sulfacetamide Sodium] | 0.92
11 | CCCNC(C)C(=O)Nc1ccccc1C (stereo not given) [Prilocaine hydrochloride] | -0.67
12 | COc1ccc(CCN(C)CCCC(C#N)(c2ccc(OC)c(OC)c2)C(C)C)cc1OC (stereo not given) [Verapamil HCl] | 0.46
13 | CC(=O)O[C@H]1C[C@@H]2CC[C@@H]3[C@H](CC[C@@]4(C)[C@H]3C[C@H]([N+]3(C)CCCCC3)[C@@H]4OC(C)=O)[C@@]2(C)C[C@@H]1N1CCCCC1 [Vecuronium Bromide] | -0.09
14 | CC(=O)[O-].[K+] [Potassium acetate] | -0.01
15 | CCCCCOc1ccc(-c2ccc(-c3ccc(C(=O)N[C@H]4C[C@@H](O)[C@@H](O)NC(=O)[C@@H]5[C@@H](O)[C@@H](C)CN5C(=O)[C@H]([C@@H](C)O)NC(=O)[C@H]([C@H](O)[C@@H](O)c5ccc(O)cc5)NC(=O)[C@@H]5C[C@@H](O)CN5C(=O)[C@H]([C@@H](C)O)NC4=O)cc3)cc2)cc1 | 25
16 | COc1cc(O)c(C(=O)Nc2nc(C(=O)NCCN(C(C)C)C(C)C)cs2)cc1OC [Acotiamide hydrochloride] | 0.42
17 | Nc1ccc(S(=O)(=O)Nc2ncccn2)cc1 [Sulfadiazine] | -0.65
18 | CC1(C)[C@H](C(=O)O)N2C(=O)C[C@H]2S1(=O)=O [Sulbactam] | -0.12
19 | O=C(O)Cc1ccccc1Nc1c(Cl)cccc1Cl [Diclofenac Sodium] | -0.51
20 | CCC[C@@H]1C[C@@H](C(=O)N[C@@H]([C@H]2O[C@H](SC)[C@H](O)[C@@H](O)[C@H]2O)[C@H](C)Cl)N(C)C1 [Clindamycin HCl] | -0.08

Row | SMILES | z-score of subpopulation abundance
21 | COc1ccc2cc3[n+](cc2c1OC)CCc1cc2c(cc1-3)OCO2 [Berberine chloride] | 0.04
22 | C=C[C@H]1CN2CC[C@H]1C[C@H]2[C@H](O)c1ccnc2ccc(OC)cc12 [Quinine HCl Dihydrate] | 0.07
23 | Cc1c(Nc2ncccc2C(=O)O)cccc1C(F)(F)F [Flunixin Meglumin] | -0.33
24 | C1N2CN3CN1CN(C2)C3 [Methenamine] | 0.28
25 | CCCCCC(=O)O[C@]1(C(C)=O)CC[C@H]2[C@@H]3CCC4=CC(=O)CC[C@]4(C)[C@H]3CC[C@@]21C [Hydroxyprogesterone caproate] | 1.49
26 | CCN(CC)CCNC(=O)c1cc(Cl)c(N)cc1OC [Metoclopramide HCl] | -1.04
27 | COC(=O)C1=C(C#N)NC(C)=C(C(=O)OC(C)C)C1c1cccc([N+](=O)[O-])c1 (stereo not given) [Nilvadipine] | 1.45
28 | CCN(CC)CCOCCOC(=O)C1(c2ccccc2)CCCC1 [Pentoxyverine Citrate] | -0.71
29 | NC[C@H]1O[C@H](O[C@H]2[C@H](O)[C@@H](O[C@H]3O[C@H](CO)[C@@H](O)[C@H](N)[C@H]3O)[C@H](N)C[C@@H]2N)[C@H](O)[C@@H](O)[C@@H]1O [Kanamycin sulfate] | 1.26
30 | C#CCN[C@@H]1CCc2ccccc21 [Rasagiline] | -0.48
31 | CN(C)CCc1c[nH]c2ccc(Cn3cncn3)cc12 [Rizatriptan Benzoate] | 0.25
32 | Fc1ccc([C@@H]2CCNC[C@H]2COc2ccc3c(c2)OCO3)cc1 [Paroxetine mesylate] | -0.34
33 | O=C(O)CCCCCCCC(=O)O [Azelaic acid] | 0.43
34 | CC(=O)[C@@]1(O)CC[C@H]2[C@@H]3C[C@H](C)C4=CC(=O)CC[C@]4(C)[C@H]3CC[C@@]21C [Medroxyprogesterone] | -0.26
35 | N#Cc1ccc2[nH]cc(CCCCN3CCN(c4ccc5oc(C(N)=O)cc5c4)CC3)c2c1 [Vilazodone HCl] | 1.09
36 | CN(C)CCc1c[nH]c2ccc(CS(=O)(=O)N3CCCC3)cc12 [Almotriptan Malate] | -0.37
37 | O=C(O)c1cc(-c2ccc(F)cc2F)ccc1O [Diflunisal] | -1.33
38 | CN[C@H]1C(=O)N[C@@H]2Cc3ccc(cc3)Oc3cc4cc(c3O[C@@H]3O[C@H](C(=O)O)[C@@H](O)[C@H](O)[C@H]3NC(=O)CCCCCCCCC(C)C)Oc3ccc(cc3Cl)[C@@H](O)[C@@H]3NC(=O)[C@H](NC(=O)[C@@H]4NC(=O)[C@@H](NC2=O)c2cc(cc(O)c2Cl)Oc2cc1ccc2O)c1ccc(O)c(c1)-c1c(O[C@H]2O[C@H](CO)[C@@H](O)[C@H](O)[C@@H]2O)cc(O)cc1[C@@H](C(=O)NCCCN(C)C)NC3=O [Dalbavancin] | 4.04
39 | N[C@@H]1CCCCN(c2c(F)cc3c(=O)c(C(=O)O)cn(C4CC4)c3c2Cl)C1 [Besifloxacin HCl] | 0.1
40 | CNCC[C@H](Oc1cccc2ccccc12)c1cccs1 [Duloxetine HCl] | -0.45
